# Laboratory results reported in PubChem BioAssay (EPA / NIEHS).
# The source made the active and inactive calls. The calls were made as follows: active = hit-call score of the fitted dose curve at least 0.9, where 1 is the maximum; inactive = score below 0.9.
# Legend:
# Details in all cases: mRNA level, 48 h; actives raise or lower the signal
# [1] = read-out: Bcl-2 (BAX) gene, BAX (gene 581); experiment: LTEA_HepaRG_BAX: Life Technologies and Expression Analysis (LTEA) Assay for Bcl-2 (BAX) gene using HepaRG (AID 2283470)
# Summary of the method: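 HepaRG (human liver), 48 h exposure, duplicate wells. 8-pt curve, half-log from 100 uM, 0.5% DMSO. BAX transcript by TaqMan qRT-PCR; ACTB/GAPDH/POLR2A normalization; gain or loss vs DMSO baseline.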
# [2] = read-out: adenosine kinase (ADK) gene, ADK (gene 132); experiment: LTEA_HepaRG_ADK: Life Technologies and Expression Analysis (LTEA) Assay for adenosine kinase (ADK) gene using HepaRG (AID 2283471)
# Summary of the method: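 Read-out is ADK transcript level measured by qRT-PCR and normalised to three housekeeping genes. Cells are human HepaRG, dosed for 48 h at up to 100 uM in 0.5% DMSO. Gain or loss of signal is fitted against DMSO controls.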
# [3] = read-out: Alpha-fetoprotein (AFP) gene, AFP (gene 174); experiment: LTEA_HepaRG_AFP: Life Technologies and Expression Analysis (LTEA) Assay for Alpha-fetoprotein (AFP) gene using HepaRG (AID 2283472)
# Summary of the method: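 HepaRG, single lot; 48 h post-plating -> serum-free induction medium; cpd 8-pt, 100 uM top, half-log, 0.5% DMSO, duplicate, 48 h. RNA -> qRT-PCR AFP, norm ACTB/GAPDH/POLR2A. Bidirectional fit vs DMSO.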
# BCL2L11 (gene 10018) = experiment: LTEA_HepaRG_BCL2L11: Life Technologies and Expression Analysis (LTEA) Assay for Bcl-2 (BCL2L11) gene using HepaRG (AID 2283473)
# Summary of the method: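 BCL2L11 transcript levels are measured by Fluidigm qRT-PCR, normalized to three housekeeping genes. HepaRG cultures were plated 48 h, then treated 48 h with test chemical (top 100 uM, half-log, 0.5% DMSO vehicle); curves were fitted bidirectionally against DMSO.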
# [4] = read-out: Bcl-2 (BID) gene, BID (gene 637); experiment: LTEA_HepaRG_BID: Life Technologies and Expression Analysis (LTEA) Assay for Bcl-2 (BID) gene using HepaRG (AID 2283476)
# Summary of the method: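 Transcript levels of BID, measured by qRT-PCR and normalized to three housekeeping genes, were fitted bidirectionally against DMSO controls. Cells were HepaRG, dosed 48 h at up to 100 uM.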
# Caspase-3 (Homo sapiens) = Caspase-3 (Homo sapiens) (UniProt P42574); experiment: LTEA_HepaRG_CASP3: Life Technologies and Expression Analysis (LTEA) Assay for cysteine-aspartic acid protease (CASP3) using HepaRG (AID 2283477)
# Summary of the method: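 Expression of CASP3 was quantified by TaqMan qRT-PCR against three housekeeping genes (ACTB, GAPDH, POLR2A), bidirectionally versus 0.5% DMSO. HepaRG cultures received compounds in duplicate, top 100 uM with half-log steps, for 48 h in serum-free induction medium.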
# [5] = read-out: Cytochrome P450 (CYP24A1), CYP24A1 (gene 1591); experiment: LTEA_HepaRG_CYP24A1: Life Technologies and Expression Analysis (LTEA) Assay for Cytochrome P450 (CYP24A1) using HepaRG (AID 2283478)
# Summary of the method: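 mRNA of CYP24A1 quantified by TaqMan qRT-PCR (ACTB/GAPDH/POLR2A normalization) after 48 h chemical exposure of HepaRG cells, top concentration 100 uM, half-log steps, 0.5% DMSO vehicle, duplicates. Curves fitted bidirectionally against DMSO baseline.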
# [6] = read-out: Cytochrome P450 (CYP1A2), CYP1A2 (gene 1544); experiment: LTEA_HepaRG_CYP1A2: Life Technologies and Expression Analysis (LTEA) Assay for Cytochrome P450 (CYP1A2) using HepaRG (AID 2283479)
# Summary of the method: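 CYP1A2 transcript measured by TaqMan qRT-PCR against three housekeeping genes after 48-hour chemical exposure of HepaRG cells. Eight-point half-log series topping at 100 uM in 0.5% DMSO, duplicates; gain or loss fitted relative to vehicle.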
# [7] = read-out: cysteine-aspartic acid protease (CASP8), CASP8 (gene 841); experiment: LTEA_HepaRG_CASP8: Life Technologies and Expression Analysis (LTEA) Assay for cysteine-aspartic acid protease (CASP8) using HepaRG (AID 2283480)
# Summary of the method: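 Differentiated human HepaRG cells, plated 48 h then switched to serum-free induction medium, were exposed in duplicate for 48 h to 8 half-log concentrations up to 100 uM in 0.5% DMSO. CASP8 mRNA was quantified by qRT-PCR, normalized to ACTB/GAPDH/POLR2A.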
# [8] = read-out: Cytochrome P450 (CYP2B6), CYP2B6 (gene 1555); experiment: LTEA_HepaRG_CYP2B6: Life Technologies and Expression Analysis (LTEA) Assay for Cytochrome P450 (CYP2B6) using HepaRG (AID 2283481)
# Summary of the method: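 CYP2B6 transcript level quantified by qRT-PCR against three housekeeping genes, fitted bidirectionally relative to DMSO. HepaRG cultures received chemicals for 48 h, 8-point half-log series from 100 uM in 0.5% DMSO, duplicate wells, serum-free induction medium.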
# [9] = read-out: Cytochrome P450 2C19 (Homo sapiens) (UniProt P33261); experiment: LTEA_HepaRG_CYP2C19: Life Technologies and Expression Analysis (LTEA) Assay for CYP2C19 using HepaRG (AID 2283482)
# Summary of the method: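 CYP2C19 transcript levels by qRT-PCR, normalized to three housekeeping genes, in HepaRG cells after 48 h chemical exposure. Eight-point half-log series topping at 100 uM, 0.5% DMSO vehicle. Increases and decreases both fitted against DMSO.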
# CYP2C8 (gene 1558) = experiment: LTEA_HepaRG_CYP2C8: Life Technologies and Expression Analysis (LTEA) Assay for CYP2C8 using HepaRG (AID 2283483)
# Summary of the method: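 Differentiated human HepaRG cells were exposed for 48 h in serum-free induction medium to eight half-log concentrations up to 100 uM in 0.5% DMSO, in duplicate. CYP2C8 mRNA was measured by TaqMan qRT-PCR, normalized to ACTB, GAPDH and POLR2A, and fitted bidirectionally against DMSO.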
# CYP2C9 (gene 1559) = experiment: LTEA_HepaRG_CYP2C9: Life Technologies and Expression Analysis (LTEA) Assay for CYP2C9 using HepaRG (AID 2283484)
# Summary of the method: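 Differentiated human HepaRG cells were exposed 48 h in serum-free induction medium to eight half-log concentrations up to 100 uM in 0.5% DMSO. CYP2C9 mRNA was measured by qRT-PCR, normalized to ACTB, GAPDH and POLR2A, and fitted bidirectionally against DMSO.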
# CYP2E1 (gene 1571) = experiment: LTEA_HepaRG_CYP2E1: Life Technologies and Expression Analysis (LTEA) Assay for CYP2E1 using HepaRG (AID 2283485)
# Summary of the method: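 Human liver line HepaRG, plated 48 h, then serum-free induction medium + chemical x 48 h; 8-pt CRC from 100 uM, half-log, 0.5% DMSO, n=2. Readout: CYP2E1 mRNA qRT-PCR vs ACTB/GAPDH/POLR2A; bidirectional fit vs DMSO.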
# CYP4A11 (gene 1579) = experiment: LTEA_HepaRG_CYP4A11: Life Technologies and Expression Analysis (LTEA) Assay for CYP4A11 using HepaRG (AID 2283486)
# Summary of the method: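 Readout is CYP4A11 transcript level by qRT-PCR, normalized to three housekeeping genes and fitted bidirectionally against 0.5% DMSO. Human HepaRG cells were treated 48 h, in duplicate, with an 8-point half-log series topping at 100 uM.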
# [10] = read-out: DNA damage-inducible transcript 3 (DDIT3), DDIT3 (gene 1649); experiment: LTEA_HepaRG_DDIT3: Life Technologies and Expression Analysis (LTEA) Assay for DNA damage-inducible transcript 3 (DDIT3) using HepaRG (AID 2283488)
# Summary of the method: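 HepaRG plated 48 h, switched to serum-free induction medium, dosed 48 h (100 uM top, half-log, 8 pts, 0.5% DMSO, n=2); RNA isolated; DDIT3 by qRT-PCR; bidirectional curve fit vs DMSO.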
# [11] = read-out: Pro-epidermal growth factor (Homo sapiens) (UniProt P01133); experiment: LTEA_HepaRG_EGF: Life Technologies and Expression Analysis (LTEA) Assay for Epidermal growth factor (EGF) using HepaRG (AID 2283489)
# Summary of the method: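 EGF transcript measured by Fluidigm TaqMan qRT-PCR with three housekeeping genes for normalization, 48 h after dosing HepaRG cultures in duplicate (top 100 uM, half-log steps, 0.5% DMSO vehicle). Gain or loss relative to DMSO fitted.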
# [12] = read-out: Apoptosis regulator Bcl-2 (Homo sapiens) (UniProt P10415); experiment: LTEA_HepaRG_BCL2: Life Technologies and Expression Analysis (LTEA) Assay for Bcl-2 gene using HepaRG (AID 2283475)
# Summary of the method: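 HepaRG, plated 48 h then switched to serum-free induction medium; dosed 48 h, 8 conc. (max 100 uM, half-log steps), duplicate, 0.5% DMSO. Lysis in RLT, RNA isolated, TaqMan qRT-PCR for BCL2; ACTB/GAPDH/POLR2A normalisation; bidirectional fit vs DMSO.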
# [13] = read-out: Cytochrome P450 3A4 (Homo sapiens) (UniProt P08684); experiment: LTEA_HepaRG_CYP3A4: Life Technologies and Expression Analysis (LTEA) Assay for CYP3A4 using HepaRG (AID 2283487)
# Summary of the method: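 HepaRG, 48 h exposure, 8-pt CRC from 100 uM (half-log), 0.5% DMSO, duplicates; serum-free induction medium. Readout: CYP3A4 mRNA, qRT-PCR, ACTB/GAPDH/POLR2A normalization. Bidirectional fit vs DMSO.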
# Sequence of Caspase-3 (Homo sapiens) (P42574 whole entry, looked up): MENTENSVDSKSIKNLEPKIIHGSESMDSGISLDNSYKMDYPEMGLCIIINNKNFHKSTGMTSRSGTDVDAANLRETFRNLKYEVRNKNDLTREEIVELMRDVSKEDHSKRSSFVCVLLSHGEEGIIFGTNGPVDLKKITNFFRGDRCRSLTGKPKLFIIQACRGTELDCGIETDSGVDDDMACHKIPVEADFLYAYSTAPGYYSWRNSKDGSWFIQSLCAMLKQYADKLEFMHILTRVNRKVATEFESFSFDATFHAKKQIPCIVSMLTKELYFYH
# Sequence of Cytochrome P450 2C19 (Homo sapiens) (P33261 whole entry, looked up): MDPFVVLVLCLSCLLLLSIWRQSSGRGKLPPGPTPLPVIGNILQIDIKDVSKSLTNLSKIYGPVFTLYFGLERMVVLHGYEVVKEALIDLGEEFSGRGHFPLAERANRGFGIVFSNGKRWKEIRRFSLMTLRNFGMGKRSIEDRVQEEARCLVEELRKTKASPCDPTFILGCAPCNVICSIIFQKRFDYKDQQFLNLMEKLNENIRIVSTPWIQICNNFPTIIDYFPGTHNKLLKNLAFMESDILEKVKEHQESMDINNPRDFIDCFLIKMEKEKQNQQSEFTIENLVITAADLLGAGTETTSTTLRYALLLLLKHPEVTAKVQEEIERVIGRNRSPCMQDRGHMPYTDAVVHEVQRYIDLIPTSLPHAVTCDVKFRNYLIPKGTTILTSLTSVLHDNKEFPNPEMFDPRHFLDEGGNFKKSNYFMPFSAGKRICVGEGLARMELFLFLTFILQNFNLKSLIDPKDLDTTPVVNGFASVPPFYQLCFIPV
# Sequence of Apoptosis regulator Bcl-2 (Homo sapiens) (P10415 whole entry, looked up): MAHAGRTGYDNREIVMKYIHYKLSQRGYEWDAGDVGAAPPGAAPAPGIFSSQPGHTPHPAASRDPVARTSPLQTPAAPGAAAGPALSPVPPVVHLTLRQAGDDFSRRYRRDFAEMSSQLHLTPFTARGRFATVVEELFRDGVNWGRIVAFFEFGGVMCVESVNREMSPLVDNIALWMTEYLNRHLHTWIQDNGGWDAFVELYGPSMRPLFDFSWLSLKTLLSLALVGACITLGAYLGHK
# Sequence of Cytochrome P450 3A4 (Homo sapiens) (P08684 whole entry, looked up): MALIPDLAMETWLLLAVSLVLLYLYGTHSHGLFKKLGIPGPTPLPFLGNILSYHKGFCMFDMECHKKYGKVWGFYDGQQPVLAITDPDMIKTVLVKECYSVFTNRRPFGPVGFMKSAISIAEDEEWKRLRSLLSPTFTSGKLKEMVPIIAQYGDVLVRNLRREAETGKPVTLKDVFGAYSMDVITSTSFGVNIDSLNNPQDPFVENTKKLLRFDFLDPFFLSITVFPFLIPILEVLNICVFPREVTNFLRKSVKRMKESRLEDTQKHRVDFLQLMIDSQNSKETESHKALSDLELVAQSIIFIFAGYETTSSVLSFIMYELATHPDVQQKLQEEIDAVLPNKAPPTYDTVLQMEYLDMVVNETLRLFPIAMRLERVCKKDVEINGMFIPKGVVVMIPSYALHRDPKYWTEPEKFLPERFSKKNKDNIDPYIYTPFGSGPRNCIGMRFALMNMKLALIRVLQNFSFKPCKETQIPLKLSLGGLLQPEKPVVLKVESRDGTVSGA
smiles,measurement,setting,value
COCC(C)N(C(=O)CCl)c1c(C)csc1C (configuration not stated),outcome,[1],inactive
same,outcome,[2],inactive
same,outcome,[3],inactive
same,outcome,BCL2L11 (gene 10018),inactive
same,outcome,[4],inactive
same,outcome,Caspase-3 (Homo sapiens),inactive
same,outcome,[5],inactive
same,outcome,[6],inactive
same,outcome,[7],inactive
same,AC50,[8],2.05 µM (active)
same,outcome,[9],inactive
same,outcome,CYP2C8 (gene 1558),inactive
same,outcome,CYP2C9 (gene 1559),inactive
same,AC50,CYP2E1 (gene 1571),64.6 µM (active)
same,outcome,CYP4A11 (gene 1579),inactive
same,outcome,[10],inactive
same,AC50,[11],50 µM (active)
O=C(Nc1ccccc1-c1ccc(Cl)cc1)c1cccnc1Cl,outcome,[1],inactive
same,outcome,[2],inactive
same,AC50,[3],52.5 µM (active)
same,outcome,BCL2L11 (gene 10018),inactive
same,outcome,[4],inactive
same,outcome,Caspase-3 (Homo sapiens),inactive
same,outcome,[5],inactive
same,outcome,[6],inactive
same,outcome,[7],inactive
same,AC50,[8],1.62 µM (active)
same,outcome,[9],inactive
same,outcome,CYP2C9 (gene 1559),inactive
same,AC50,CYP2E1 (gene 1571),52.5 µM (active)
same,outcome,CYP4A11 (gene 1579),inactive
same,outcome,[10],inactive
same,outcome,[11],inactive
COP(=S)(OC)SCn1nnc2ccccc2c1=O,outcome,[1],inactive
same,outcome,[2],inactive
same,outcome,[3],inactive
same,outcome,BCL2L11 (gene 10018),inactive
same,outcome,[12],inactive
same,outcome,[4],inactive
same,outcome,Caspase-3 (Homo sapiens),inactive
same,outcome,[5],inactive
same,AC50,[6],33.6 µM (active)
same,outcome,[7],inactive
same,AC50,[8],6.27 µM (active)
same,AC50,[9],40.9 µM (active)
same,outcome,CYP2C9 (gene 1559),inactive
same,outcome,CYP2E1 (gene 1571),inactive
same,outcome,CYP4A11 (gene 1579),inactive
same,AC50,[13],25 µM (active)
same,outcome,[10],inactive
same,outcome,[11],inactive
COP(=S)(OC)Oc1ccc([N+](=O)[O-])c(C)c1,outcome,[1],inactive
same,outcome,[2],inactive
same,outcome,[3],inactive
same,outcome,BCL2L11 (gene 10018),inactive
same,outcome,[12],inactive
same,outcome,[4],inactive
same,outcome,Caspase-3 (Homo sapiens),inactive
same,AC50,[5],0.00316 µM (active)
same,AC50,[6],50 µM (active)
same,outcome,[7],inactive
same,AC50,[8],4.75 µM (active)
same,outcome,[9],inactive
same,outcome,CYP2C9 (gene 1559),inactive
same,outcome,CYP2E1 (gene 1571),inactive
same,outcome,CYP4A11 (gene 1579),inactive
same,outcome,[13],inactive
same,outcome,[10],inactive
same,outcome,[11],inactive
CS(=O)(=O)c1ccc(C(=O)C2C(=O)CCCC2=O)c([N+](=O)[O-])c1,outcome,[1],inactive
same,outcome,[2],inactive
same,outcome,[3],inactive
same,outcome,BCL2L11 (gene 10018),inactive
same,outcome,[12],inactive
same,outcome,[4],inactive
same,outcome,Caspase-3 (Homo sapiens),inactive
same,outcome,[5],inactive
same,AC50,[6],18.4 µM (active)
same,outcome,[7],inactive
same,outcome,[8],inactive
same,outcome,[9],inactive
same,outcome,CYP2C9 (gene 1559),inactive
same,outcome,CYP2E1 (gene 1571),inactive
same,outcome,CYP4A11 (gene 1579),inactive
same,outcome,[13],inactive
same,outcome,[10],inactive
same,outcome,[11],inactive
